# From article PMC5540273 (PLoS ONE, 2017)
# Like-named read-outs stand apart in the source and are kept apart here.
# Assays:
# AAK1 = conditions: n = 1
# ABL1-nonphosphorylated = conditions: concentration: 1 μM,replicates: in singlicate; n = 1
# ABL1-phosphorylated = conditions: concentration: 1 μM,replicates: in singlicate; n = 1
# ABL2 = conditions: concentration: 1 μM,replicates: in singlicate; n = 1
# ACVR1B = conditions: concentration: 1 μM,replicates: in singlicate; n = 1
# ACVR1 = conditions: concentration: 1 μM,replicates: in singlicate; n = 1
# ACVR2A = conditions: concentration: 1 μM,replicates: in singlicate; n = 1
# ACVR2B = conditions: concentration: 1 μM,replicates: in singlicate; n = 1
# ACVRL1 = conditions: concentration: 1 μM,replicates: in singlicate; n = 1
# ADCK3 = test system: T1, ADCK3; conditions: concentration: 1 μM,replicates: in singlicate; n = 1
# T1 construct: gene CABC1
# ADCK4 = conditions: concentration: 1 μM,replicates: in singlicate; n = 1
# AKT1 = conditions: concentration: 1 μM,replicates: in singlicate; n = 1
# AKT2 = conditions: concentration: 1 μM,replicates: in singlicate; n = 1
# AKT3 = conditions: concentration: 1 μM,replicates: in singlicate; n = 1
# ALK = conditions: concentration: 1 μM,replicates: in singlicate; n = 1
# AMPK-alpha1 = test system: T2, AMPK-alpha1; conditions: concentration: 1 μM,replicates: in singlicate; n = 1
# T2 construct: gene PRKAA1
# AMPK-alpha2 = test system: T3, AMPK-alpha2; conditions: concentration: 1 μM,replicates: in singlicate; n = 1
# T3 construct: gene PRKAA2
# ANKK1 = conditions: concentration: 1 μM,replicates: in singlicate; n = 1
# ARK5 = test system: T4, ARK5; conditions: concentration: 1 μM,replicates: in singlicate; n = 1
# T4 construct: gene NUAK1
# ASK1 = test system: T5, ASK1; conditions: concentration: 1 μM,replicates: in singlicate; n = 1
# T5 construct: gene MAP3K5
# [1] = concentration: 1 μM,replicates: in singlicate
# 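Note: KINOMEscan kinase panel screen.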
compound,measurement,setting,value
C[C@@H]1CNc2c(sc3ccc4nc(-c5ccncc5)ccc4c23)C(=O)N1,%Inh,AAK1; [1],49%
same,%Inh,ABL1-nonphosphorylated,38%
same,%Inh,ABL1-phosphorylated,11%
same,%Inh,ABL2,0%
same,%Inh,ACVR1B,0%
same,%Inh,ACVR1,0%
same,%Inh,ACVR2A,1%
same,%Inh,ACVR2B,30%
same,%Inh,ACVRL1,10%
same,%Inh,ADCK3,0%
same,%Inh,ADCK4,0%
same,%Inh,AKT1,0%
same,%Inh,AKT2,18%
same,%Inh,AKT3,22%
same,%Inh,ALK,33%
same,%Inh,AMPK-alpha1,20%
same,%Inh,AMPK-alpha2,0%
same,%Inh,ANKK1,0%
same,%Inh,ARK5,0%
same,%Inh,ASK1,90%
CS(=O)c1ccc(-c2coc3ccc(-c4n[nH]c(=O)o4)cc23)cc1 (stereo not drawn),%Inh,AAK1; [1],21%
same,%Inh,ABL1-nonphosphorylated,35%
same,%Inh,ABL1-phosphorylated,3%
same,%Inh,ABL2,0%
same,%Inh,ACVR1B,14%
same,%Inh,ACVR1,0%
same,%Inh,ACVR2A,8%
same,%Inh,ACVR2B,19%
same,%Inh,ACVRL1,0%
same,%Inh,ADCK3,0%
same,%Inh,ADCK4,12%
same,%Inh,AKT1,0%
same,%Inh,AKT2,0%
same,%Inh,AKT3,26%
same,%Inh,ALK,13%
same,%Inh,AMPK-alpha1,100%
same,%Inh,AMPK-alpha2,5%
same,%Inh,ANKK1,36%
same,%Inh,ARK5,10%
same,%Inh,ASK1,0%
CS(=O)(=O)Nc1ccc(-c2ccnc3[nH]ccc23)cc1 [GSK993273],%Inh,AAK1; [1],79%
same,%Inh,ABL1-nonphosphorylated,0%
same,%Inh,ABL1-phosphorylated,1%
same,%Inh,ABL2,16%
same,%Inh,ACVR1B,0%
same,%Inh,ACVR1,3%
same,%Inh,ACVR2A,0%
same,%Inh,ACVR2B,0%
same,%Inh,ACVRL1,0%
same,%Inh,ADCK3,12%
same,%Inh,ADCK4,22%
same,%Inh,AKT1,0%
same,%Inh,AKT2,21%
same,%Inh,AKT3,0%
same,%Inh,ALK,18%
same,%Inh,AMPK-alpha1,94.4%
same,%Inh,AMPK-alpha2,0%
same,%Inh,ANKK1,27%
same,%Inh,ARK5,0%
same,%Inh,ASK1,44%
Cc1nnc(-c2ccc3occ(-c4ccc(S(C)=O)cc4)c3n2)o1 (stereo not drawn),%Inh,AAK1; [1],0%
same,%Inh,ABL1-nonphosphorylated,43%
same,%Inh,ABL1-phosphorylated,30%
same,%Inh,ABL2,16%
same,%Inh,ACVR1B,0%
same,%Inh,ACVR1,0%
same,%Inh,ACVR2A,0%
same,%Inh,ACVR2B,0%
same,%Inh,ACVRL1,0%
same,%Inh,ADCK3,2%
same,%Inh,ADCK4,0%
same,%Inh,AKT1,0%
same,%Inh,AKT2,17%
same,%Inh,AKT3,0%
same,%Inh,ALK,0%
same,%Inh,AMPK-alpha1,0%
same,%Inh,AMPK-alpha2,0%
same,%Inh,ANKK1,0%
same,%Inh,ARK5,10%
same,%Inh,ASK1,0%
CC(=O)Nc1nc2cnc(Nc3cc(NC(=O)c4cccc(CC(C)(C)C#N)c4)ccc3C)nc2s1,%Inh,AAK1; [1],23%
same,%Inh,ABL1-nonphosphorylated,99.7%
same,%Inh,ABL1-phosphorylated,50%
same,%Inh,ABL2,61%
same,%Inh,ACVR1B,0%
same,%Inh,ACVR1,0%
same,%Inh,ACVR2A,11%
same,%Inh,ACVR2B,0%
same,%Inh,ACVRL1,0%
same,%Inh,ADCK3,3%
same,%Inh,ADCK4,0%
same,%Inh,AKT1,12%
same,%Inh,AKT2,5%
same,%Inh,AKT3,0%
same,%Inh,ALK,42%
same,%Inh,AMPK-alpha1,3%
same,%Inh,AMPK-alpha2,7%
same,%Inh,ANKK1,0%
same,%Inh,ARK5,7%
same,%Inh,ASK1,7%
Cl.Cl.NC[C@H](CC1CCCCC1)NC(=O)c1ccc(-c2ccnc3[nH]ccc23)s1 [GSK1581428],%Inh,AAK1; 1 µM,75%
same,%Inh,ABL1-nonphosphorylated,0%
same,%Inh,ABL1-phosphorylated,0%
same,%Inh,ABL2,8%
same,%Inh,ACVR1B,0%
same,%Inh,ACVR1,5%
same,%Inh,ACVR2A,61%
same,%Inh,ACVR2B,0%
same,%Inh,ACVRL1,0%
same,%Inh,ADCK3,13%
same,%Inh,ADCK4,2%
same,%Inh,AKT1,94.1%
same,%Inh,AKT2,93.4%
same,%Inh,AKT3,98.1%
same,%Inh,ALK,37%
same,%Inh,AMPK-alpha1,77%
same,%Inh,AMPK-alpha2,72%
same,%Inh,ANKK1,0%
same,%Inh,ARK5,89%
same,%Inh,ASK1,0%
